Source: PubChem
A340 absorber: compound absorbs light at 340 nm; compound absorbance at 340 nm, fold over control; fold change at 10 µM; 65,000 tested, under 10 active; AID 708;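 active = at 10 µM dose, initial 340 nm absorbance at least 2 fold that of control wells; inactive = change under 2 fold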;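 also: initial absorbance extrapolated from kinetic A340 decline of NADH oxidation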
MK inhibit: blocks S. pneumoniae mevalonate kinase; purified MK, PK/LDH-coupled NADH absorbance 340 nm; inhibition, % at 10 µM; 65,000 tested, 0.48% active;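 active = ranked among the strongest by inhibition in the single 10 µM screen, a fixed top-ranked set picked for dose follow-up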
Autofluor 339: intrinsic fluorescence of library compounds, ex339/em460 – biochemical, MLSMR library, data from DPM-DC assay, artefact control, profiling panel | compound autofluorescence, ex339/em460 nm, NADH buffer; stronger effect = higher value; 1 = no-compound wells, NADH background | fluorescence fold increase at 10 µM | 65,000 tested, 5.5% active | AID 709;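 active = at 10 µM, mean starting fluorescence two-fold or more over control wells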;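 also: signal is the first read of a kinetic run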
Spn DPM-DC inh: inhibitors of Streptococcus pneumoniae diphosphomevalonate decarboxylase | purified DPM-DC, PK/LDH coupled NADH fluorescence | calls only at 10 µM | 65,000 tested, 0.49% active | AID 556;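 active = the 320 compounds with the highest percent inhibition in the single-dose primary screen, excluding strongly autofluorescent ones, cut at about 32% in these data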;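 also: kinetic rate of NADH fluorescence loss reporting ADP formed by the decarboxylase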
Spn PMK inh: S. pneumoniae PMK inhibition; 65,000 tested, 0.49% active; AID 539; purified PMK, PK/LDH-coupled NADH absorbance 340 nm; inhibition, % at 10 µM;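 active = top-ranked compounds by inhibition in the single 10 µM screen, taking a fixed number of the strongest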
NADH enzymes: inhibition of NAD/NADH coupling enzymes, library profiling | IC50, µM (doses to about 10 µM) | 65,000 tested, 0.02% active | AID 774 | coupled PK/LDH NADH assays, four targets;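 active = single-dose screening hits from any of four coupled enzyme assays that gave an IC50 when retested across doses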;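 also: the DPM-DC format reads NADH fluorescence rather than 340 nm absorbance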
A number is an active result. Compounds with a hit are over-represented: about 6.8% of the library has one in this group of screens.

For COc1cccc(OC)c1C(=O)N1CCN(Cc2ccccc2C(F)(F)F)CC1 the results were A340 absorber inactive, MK inhibit inactive, Autofluor 339 inactive, Spn DPM-DC inh inactive, Spn PMK inh inactive and NADH enzymes inactive.
CN(C(=O)CSc1nc(N)nn1-c1ccccc1)c1ccccc1 was read as A340 absorber inactive, MK inhibit inactive, Autofluor 339 inactive, Spn DPM-DC inh inactive, Spn PMK inh inactive and NADH enzymes inactive.
`COc1ccc(-c2nc(N3CCOCC3)nc3nn4c(C)c(CCC(=O)O)c(C)nc4c23)cc1` gave A340 absorber inactive, MK inhibit inactive, Autofluor 339 5, Spn PMK inh inactive and NADH enzymes inactive.
O=C(CCn1nc(-c2ccccc2)c2ccccc2c1=O)NCC1CCCO1 (centres undefined) was read as A340 absorber inactive, MK inhibit inactive, Autofluor 339 inactive, Spn DPM-DC inh inactive, Spn PMK inh inactive and NADH enzymes inactive.
Screening CCCCN(C)c1nc(-c2ccco2)c2c(c1C#N)CC(C)(C)OC2 returned A340 absorber inactive, MK inhibit inactive, Autofluor 339 inactive, Spn DPM-DC inh inactive, Spn PMK inh inactive and NADH enzymes inactive.
COc1ccc(C(C)=O)cc1COC(=O)c1cccc(N(C)C)c1 was read as A340 absorber inactive, MK inhibit inactive, Autofluor 339 2.1, Spn DPM-DC inh inactive, Spn PMK inh inactive and NADH enzymes inactive.
For O=C(c1cccc(F)c1)N1CCN(Cc2ccco2)CC1 the results were A340 absorber inactive, MK inhibit 44, Autofluor 339 inactive, Spn DPM-DC inh inactive, Spn PMK inh inactive and NADH enzymes inactive.
For O=C(CSc1nc(-c2ccccc2)cs1)N1CCN(C(=O)c2ccco2)CC1 the results were A340 absorber inactive, MK inhibit inactive, Autofluor 339 inactive, Spn DPM-DC inh inactive, Spn PMK inh 29 and NADH enzymes inactive.
`Cc1cc(C)n2nc(SCc3cc(=O)n4ccccc4n3)nc2n1` gave A340 absorber inactive, MK inhibit inactive, Autofluor 339 inactive, Spn DPM-DC inh inactive, Spn PMK inh inactive and NADH enzymes inactive.
O=c1c(-c2ccc(Cl)cc2)coc2c(CN3CCOCC3)c(O)ccc12 was read as A340 absorber inactive, MK inhibit inactive, Autofluor 339 2.2, Spn PMK inh inactive and NADH enzymes inactive.
Screening CCN(CC)S(=O)(=O)c1cccc(-c2nnc(SCC(=O)c3cc(C)n(C)c3C)o2)c1 returned A340 absorber inactive, MK inhibit inactive, Autofluor 339 inactive, Spn DPM-DC inh inactive, Spn PMK inh inactive and NADH enzymes inactive.
For CC1(C)Cc2nc(N3CCOCC3)c(C#N)cc2CO1 the results were A340 absorber inactive, MK inhibit inactive, Autofluor 339 3.7, Spn PMK inh inactive and NADH enzymes inactive.
For CN(CC(=O)NCc1cccs1)S(=O)(=O)c1cccc2nsnc12 the results were A340 absorber inactive, MK inhibit inactive, Autofluor 339 inactive, Spn DPM-DC inh inactive, Spn PMK inh inactive and NADH enzymes inactive.
For COCC(C)n1c(COc2ccccc2F)nnc1SCc1c(C)noc1C (centres undefined) the results were A340 absorber inactive, MK inhibit inactive, Autofluor 339 inactive, Spn DPM-DC inh inactive, Spn PMK inh 29 and NADH enzymes inactive.
`O=S1(=O)N=C2CCCCCN2C(c2ccncc2)N1` (centres undefined) gave A340 absorber inactive, MK inhibit inactive, Autofluor 339 inactive, Spn DPM-DC inh inactive, Spn PMK inh inactive and NADH enzymes inactive.
`CCOCC(=O)Nc1c(C(=O)Nc2ccccc2OC)oc2ccccc12` gave A340 absorber inactive, MK inhibit inactive, Autofluor 339 5.06, Spn PMK inh inactive and NADH enzymes inactive.
COc1ccccc1C(=O)N(Cc1nc(-c2ccc(Cl)cc2)no1)C(C)C was read as A340 absorber inactive, MK inhibit inactive, Autofluor 339 inactive, Spn DPM-DC inh inactive, Spn PMK inh inactive and NADH enzymes inactive.
`COc1ccccc1NC(=O)N(CCCN1CCOCC1)Cc1cc2cc3c(cc2[nH]c1=O)OCO3` gave A340 absorber inactive, MK inhibit inactive, Autofluor 339 3.5, Spn DPM-DC inh inactive, Spn PMK inh inactive and NADH enzymes inactive.
Screening CCOc1ccc(C2C=C(c3ccc(C)cc3)Nc3ncnn32)cc1 (centres undefined) returned A340 absorber inactive, MK inhibit inactive, Autofluor 339 3.6, Spn PMK inh inactive and NADH enzymes inactive.
CC1(C)Cc2c(c(N3CCOCC3)nc3sc(-c4ccc(C(=O)O)o4)c(N)c23)CO1 was read as A340 absorber inactive, MK inhibit inactive, Autofluor 339 3.8, Spn PMK inh inactive and NADH enzymes inactive.
